High-throughput results deposited in PubChem BioAssay by National Center for Advancing Translational Sciences (NCATS).
Compounds with a hit are over-represented: about 3.6% of the library has one in this group of screens.
Nrf2 ARE act – activates Nrf2 signaling. AREc32 ARE-luciferase reporter (MCF7-derived line), luminescence, 24 h. Potency, µM (titrated, usually from 46.1 µM), for inactives: top-dose activation, hits mostly activators. actives 0.31% (n = 410,000). AID 624171; also: % of control where 0% means no effect; nearly all actives have a fitted effect of over 65% in size
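Luminescent ARE reporter assay in AREc32_Fluc cells: overnight plating at 37 deg C, 24 hr compound incubation, Steady-Glo added, 30 min RT before reading.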
TGFb inhibitor – TGF-b pathway inhibition; HepG2 CAGA-GFP TGF-b/SMAD3 reporter, GFP fluorescence, 18 h; TGF-beta stimulated, 500 pg/mL final; Potency, µM (series often up to 46.1 µM), without a hit: at the highest dose activity, negative = inhibition, actives largely listed as inhibitors; actives 1.2% (n = 410,000); also: % is scaled to controls: 0 for no effect and ±100 for the full control effect; nearly all actives have a fitted effect of over 65% in size
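Cell-based qHTS in HEPG2 carrying a CAGA-GFP Smad reporter; compounds added before 500 pg/mL final TGF-beta, 18 h incubation at 37 degrees C, GFP fluorescence quantified per cell by imaging cytometry.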
Nrf2 inh – blocks Nrf2 signaling; A549 ARE-Fluc reporter, luciferase luminescence, 18-24 h; Potency, µM (top dose mostly 46 µM), for the others: at the top dose activity change, negative = inhibition, most hits filed as inhibitors; actives 2.1% (n = 360,000); AID 504444; also: % is scaled to controls: 0 for no effect and ±100 for the full control effect; nearly all actives have a fitted effect of over 60% in size
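Quantitative HTS in A549 cells stably bearing an antioxidant response element-firefly luciferase construct. Inhibition of Nrf2-driven transcription was scored by luminescence after 18-24 h of compound exposure at 37 °C.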
HepG2 viability – kills HepG2 cells in TGF-b inhibitor counter-screen; HepG2 CAGA-GFP viability, ATP luminescence, 18 h; Potency, µM (titrated, usually from 46.1 µM), for the others: at the highest dose activity change, negative = cytotoxicity, usual class: cytotoxic; actives 0.76% (n = 410,000); AID 588856
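HepG2 CAGA-GFP cells (1000/well, DMEM with 1% FBS) received compound, then TGF-beta at 500 pg/mL final, and were incubated 18 hours at 37 degrees C. Viability was read by CellTiter-Glo luminescence. Media-only wells were set as complete cell-killing and DMSO as no toxicity.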
A549 viability – kills or reduces viability of A549 cells in Nrf2 counter-screen. A549 ARE-Fluc cells, CellTiter-Fluor viability, 18-24 h. Potency, µM (series often up to 46 µM), inactives show top-dose activity change, negative = cytotoxicity, actives largely listed as inhibitors. actives 0.16% (n = 390,000); also: % is scaled to controls: 0 for no effect and ±100 for the full control effect
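Cytotoxicity counterscreen: CellTiter-Fluor fluorescence was measured in A549 ARE_Fluc cells after 18-24 h of compound exposure in a concentration series. The subsequent BugLite luminescent read reports ARE-luciferase activity.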
Starred values were filed as active, the others as inactive; ? = inconclusive; / = no result shown; [ ] = dose if it differs, or a comment. Calls follow the shape of the dose curve; as a rule, active = well fitted curve in the direction sought with a large enough effect; inconclusive = small, poorly fitted or top-dose-only effect, or another doubt; inactive = no such curve, though single readings can be large; an effect the other way counts as inactive or inconclusive. Potency is read from the fitted curve at half-maximal effect.

SMILES | Nrf2 ARE act | TGFb inhibitor | Nrf2 inh | HepG2 viability | A549 viability
Nc1nc2ccccc2n1S(=O)(=O)c1ccc(Cl)cc1 | 3% | -28% | / | -14% | /
O=C1CN(C(=O)N[C@@H](Cc2ccccc2)C(=O)N[C@H](C(=O)O)c2ccccc2)c2ccccc2N1 | 0% | -12% | 5% | -12% | 0%
CC(=O)c1ccc(N2CCN(C(=O)C3CCN(S(=O)(=O)c4ccc5c(c4)CC(C)N5C(C)=O)CC3)CC2)cc1 (configuration not stated) | 3% | -7% | 15µM* | -15% | -1%
COc1ccccc1NC(=O)c1c(C)cc(C)nc1SCC(=O)Nc1ccc(C)c(C)c1 | 3% | 0% | ? | -8% | -17%
CCCc1nc(N2CCCC2)c(C#N)c2c1CCCC2 | 0% | -22% | 10% | -9% | -7%
COC(=O)c1ccccc1NC(=O)c1nc(S(=O)(=O)Cc2ccccc2)ncc1Cl | 1% | 1% | 3% | -18% | 3%
O=C(NCc1ccc2c(c1)OCO2)c1ccccc1Cl | 2% | 22% | 11% | -7% | -3%
O=C(CN1CCN(S(=O)(=O)c2ccccc2F)CC1)N1CCc2ccccc2C1 | 0% | 14% | -26% | -11% | -2%
O=C1CCCN1c1ccc(S(=O)(=O)Oc2ccc(Cl)cc2)cc1[N+](=O)[O-] | 0% | ? | 7.3µM* | -34% | ?
Cc1ccc(CNC(=O)[C@H](C)N2C(=O)N3CCc4c([nH]c5ccccc45)[C@@]3(C)C2=O)cc1 | 0% | -13% | -26% | -14% | 8%
COc1cccc(Nc2sc(C(=O)c3ccc(Cl)cc3)c(N)c2C(=O)NCCc2ccc(OC)c(OC)c2)c1 | 1% | ? | / | -33% | -18%
CC(=O)NCCNC(=O)c1ccc2c(c1)S(=O)(=O)c1ccccc1C2=O | 1% | 1% | 26% | -7% | 0%
O=C1NC(=O)/C(=C/c2ccco2)N1 | 1% | ? | 4% | -7% | 1%
COc1ccc(C2=C(C)C(=NCCCN3CCN(c4cc(C)ccc4C)CC3)NS2(=O)=O)cc1 | 1% | ? | -17% | 10µM* | 6%
COc1ccccc1C(CCNCc1ccccc1)c1ccc(OC(C)C)cc1 (configuration not stated) | 0% | ? | -9% | 13µM* | ?
O=C(NCCC(=O)N1CCN(S(=O)(=O)c2ccccc2F)CC1)Nc1ccccc1 | 0% | -3% | 16% | 2% | 16%
COc1cccc(C(NC(C)=O)c2ccc3cccnc3c2O)c1 (configuration not stated) | 4% | ? | ? | -25% | -1%
Cc1ccc(NC(=O)Cc2csc(C)n2)c(C)c1 | 2% | -28% | 24% | -13% | 1%
CC(C)CC(C(=O)NC(C)(C)C)N(Cc1cccs1)C(=O)c1snc(C(N)=O)c1N (configuration not stated) | 0% | -12% | -17% | -11% | -13%
O=C(CSc1ncnc2c1oc1ccccc12)c1cccs1 | 3.5µM* | 26% | ? | -3% | -3%
CSCC[C@H](NC(=O)c1cccc(S(=O)(=O)N2CCCCCC2)c1)c1nc2ccccc2[nH]1 | 0% | -3% | 18µM* | 12% | ?
COc1ccc2c(c1)CC(C(=O)Nc1ccc(OC)cc1OC)CO2 (configuration not stated) | 0% | 0% | / | -13% | 12%
CCOc1cc(CNCc2ccc(C(=O)O)cc2)ccc1OC | -1% | -3% | 6% | -25% | -1%
C/C(=N\NC(=O)c1ccccc1NC(=O)c1ccc(Cl)cc1)c1ccncc1 | 0% | 4% | ? | 1.3µM* | -9%
C[C@]12c3[nH]c4cc(-c5ccco5)ccc4c3CCN1C(=O)[C@@H](CC(=O)NCCN1CCOCC1)C[C@@H]2C(=O)N1CCOCC1 | 4% | 24% | 9% | 7% | -2%
SMILES | Nrf2 ARE act | TGFb inhibitor | Nrf2 inh | HepG2 viability | A549 viability
CCC(C)Sc1ccc([C@H]2N[C@@](Cc3ccccc3)(C(=O)OC)[C@H]3C(=O)N(CC)C(=O)[C@@H]23)cc1OC (some centres not stated) | 1% | 13% | 7% | -5% | -2%
Cc1nc2ccn(Cc3cccs3)c(=O)c2cc1C(=O)N1CCN(c2ccccc2F)CC1 | 5% | 20µM* | -21% | -22% | -1%
CCCC1=NN(c2ccc([N+](=O)[O-])cc2)C(=O)/C1=C/N(C)C | 0% | -2% | 16% | -4% | -1%
CC(C)(C)c1ccc(C(=O)NCCCNC(=O)c2cccnc2)cc1 | -1% | 2% | 8.2µM* | -10% | -3%
CCOC(=O)c1c(NC(=O)CSc2nncs2)sc(C)c1-c1ccccc1 | 2% | 11µM* | ? | 0% | -4%
CC(=O)c1cccc(NC(=O)C(C)OC(=O)c2ccc(S(C)(=O)=O)c([N+](=O)[O-])c2)c1 (configuration not stated) | / | 11µM* | 21% | 14µM* | -4%
C/C(=N\Nc1nc(C(=O)O)cs1)c1ccccc1 | 3% | -5% | ? | -18% | 6%
COc1cc(/C=C(\C#N)C(=O)NC2CCCCC2C)ccc1OS(=O)(=O)c1ccc(C)cc1 (configuration not stated) | ? | 20µM* | ? | -83% | ?
CCc1ccccc1NC(=S)NCCSc1ccc(Cl)cc1 | 0% | ? | 23µM* | 4% | ?
CCOC(=O)c1cc(CC)sc1NC(=O)c1ccc(N2C(=O)CCC2=O)cc1 | 0% | -1% | 5% | 3.5µM* | -8%
CCOC(=O)CSc1nc2cc(S(=O)(=O)Nc3ccccc3OC)ccc2o1 | -1% | ? | 9% | -15% | -5%
Nn1cnc2c(c1=O)C1(CCCCC1)Cc1ccccc1-2 | 2% | 8.9µM* | -28% | 11µM* | 12%
CCOCCCNC(=O)c1cc(Sc2ccc(C)cc2)nc2ccccc12 | -2% | 46% | 23µM* | 10% | 3%
COc1ccc2cc3cc(C(=O)Nc4ccc5c(c4)OCCO5)oc3nc2c1 | 2% | -10% | 18µM* | -52% | -25%
CCCCNc1c(-c2ccc(OC)c(SC3CCCCC3)c2)nc2cnccn12 | -5% | ? | ? | 11µM* | -19%
O=C(Cn1nc(-c2cccs2)ccc1=O)Nc1ccc(Br)cc1 | 13% | -3% | 1% | -10% | -14%
COc1ccc(-c2cn3c(C)c(C(=O)N4CCc5ccccc5C4)sc3n2)cc1 | 0% | -21% | 16µM* | -28% | -5%
COc1coc(C(O)CN)cc1=O (configuration not stated) | -1% | -6% | -3% | 8% | 6%
CCOC(=O)c1nn(-c2ccccc2)c(=O)c2c(NC(C)=O)scc12 | 1% | 2% | -2% | 3.2µM* | 1%
CCn1c(N2CCN(S(=O)(=O)c3ccccc3C(F)(F)F)CC2)nc2ccccc21 | 3% | -12% | 21µM* | -6% | -13%
CC(=O)c1ccc(Nc2ccc([N+](=O)[O-])c3nonc23)cc1 | 11µM* | 11µM* | -1% | -19% | ?
CC1(c2ccccc2)NC(=O)N(CC(=O)Nc2ccc(S(=O)(=O)Nc3ncccn3)cc2)C1=O (configuration not stated) | -1% | 3% | 9% | 3% | -5%
